Only some compounds are listed: those with a hit (about 3.1% of all), similar ones and a draw of the others.
miR122 inh = miR-122 Renilla sensor signal increase in Huh7, primary screen, miR-122 inhibitor project, cell-based, single point, plate reader; Huh7 miR-122 Renilla luciferase sensor, 48 h; neutral wells = 0, positive control = 100; activation (reporter increase), % at 12.5 µM; hit rate 0.3% among 340,000; AID 602342, 2012;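 active = mean replicate activation score at least 90 and every replicate individually at or above 90; inconclusive = only one of the two criteria met; inactive = neither criterion met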;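 note: higher luciferase means less miR-122 activity so hits act as miR-122 inhibitors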
Statin myotox sup = suppressors of statin myotoxicity in C2C12 myotubes, primary screen, cell-based, single point, plate reader. C2C12 myotubes + simvastatin, ATP luminescence, 48 h; scaled: DMSO 0, geranylgeraniol control 100. rescue of ATP level, % at 7.49 µM. hit rate 0.78% among 330,000. AID 602340, 2012;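 active = mean ATP rescue above about 67%, or every replicate alone reaching that limit, limit read from the data, passing the limit was not always enough; inconclusive = no clear call, values can overlap the other calls; inactive = mean under the limit and some replicate under it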;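 note: myotubes were challenged with 10 µM simvastatin during compound exposure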
INS-1E GSIS act = GLuc luminescence reporter in INS-1E cells, primary screen for activators of glucose-dependent secretion of insulin; INS-1E GLuc reporter insulin secretion, 2-3 h; activation, % at 16.6 µM; hit rate 0.61% among 370,000; AID 743287, 2014;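 active = lowest replicate activation of at least 40%, so every replicate reaches that level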;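 note: 0% = median of neutral control wells and 100% = median of IBMX positive control wells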
PAX8 reporter = inhibitors of PAX8-driven TPO luciferase reporter, primary screen, RMG-I cells, single concentration; SteadyGlo, 24 h; inhibition, % at 12.6 µM; hit rate 1.2% among 360,000;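 active = mean replicate inhibition at least 60% with every replicate also reaching 60%; inconclusive = only one of the two criteria is met; inactive = mean below 60% and not all replicates reaching 60%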;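 note: luciferase light reporting Pax8 driven TPO promoter activity; plate controls were median of neutral control wells for no effect and mitoxantrone controls for full effect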
EWS-Fli block = EWS/Fli-driven NR0B1 reporter inhibitors, primary screen, A673 cells, NR0B1 luciferase, luminescence, MLPCN library. viability-normalised. hit rate 0.67% among 350,000. inhibition, % at 12.6 µM;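 active = mean inhibition of at least 50% after viability correction, with every replicate also passing that limit; inconclusive = mean reaches 50% but only one of two replicates passes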;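 note: firefly luciferase signal divided by Alamar Blue viability fluorescence both relative to DMSO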
HIV Env fusion = inhibitors of HIV-1 Env-driven cell-cell fusion, primary screen, HeLa-JRFL effector, CEM21 target cells, luciferase; inhibition, % at 12.3 µM; hit rate 1.1% among 360,000; AID 651610, 2012;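 active = mean replicate inhibition score of at least 50 and every replicate individually at or above 50; inconclusive = only one of the two criteria met; inactive = mean below 50 and not all replicates reaching 50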;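 note: 0% = plate neutral controls and 100% = maraviroc near 300 nM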
* = called active by the depositor; ? = inconclusive; nt = no result given; [ ] = another dose, or the depositor's remark.

SMILES	miR122 inh	Statin myotox sup	INS-1E GSIS act	PAX8 reporter	EWS-Fli block	HIV Env fusion
CC(=O)c1cc(NC(=O)c2cccc(C(F)(F)F)c2)c(=O)oc1C	3	nt	-68	89*	45	-24
OC(COc1cccc2ccccc12)CN1CCCC1 (configuration not stated)	10	-10	nt	13	nt	-97
COc1ccc(NC(=O)c2cccc(S(=O)(=O)Nc3ccc(Br)cc3)c2)cn1	103*	-8	-51	24	15	41
C[C@@H]1CCCCO[C@@H](CN(C)Cc2ccc3c(c2)OCO3)[C@@H](C)CN([C@@H](C)CO)C(=O)c2cc(NC(=O)Nc3ccc4c(c3)OCO4)ccc2O1	8[16.7 µM]	nt	-37	-9	-3	-8[16.7 µM]
CCCCCCN1C[C@@H](n2cc(-c3ccc(F)cc3)nn2)[C@H](O)C[C@@H]1c1ccc(Cl)cc1	-1	28	nt	89*	23	?
COC(=O)C1=C(C)N=C2SC(C)C(=O)N2C1c1cccs1 (configuration not stated)	5	121*	nt	nt	nt	nt
CCCC#Cc1ccc2c(c1)O[C@H](CN(C)S(=O)(=O)c1cccc(F)c1)[C@H](C)CN([C@@H](C)CO)S2(=O)=O	61[16.7 µM]	-34	-7	nt	13	64*[16.7 µM]
C[C@H](CO)N1C[C@H](C)[C@H](CN(C)C(=O)C2CCC2)Oc2cc(C#C[C@@H](C)O)ccc2S1(=O)=O	10[16.7 µM]	8	5	nt	-9	7[16.7 µM]
C=CCn1c(SCc2csc(-c3ccc(Cl)cc3)n2)nnc1-c1ccccc1OC	nt	nt	-50	2	6	56*
CO[C@H]1CN(C)C(=O)c2cc(NC(C)=O)ccc2OC[C@H](C)N(C(=O)c2cccnc2)C[C@H]1C	-3[16.7 µM]	-13	nt	-1	0	-21[16.7 µM]
CCOc1ccccc1CN(Cc1ccco1)S(=O)(=O)c1ccc(-n2cnnn2)c(OC)c1	138*	-34	0	nt	nt	nt
Cc1noc(C)c1S(=O)(=O)Nc1ccc2c(c1)CC(=O)N([C@@H](C)CO)C[C@@H](C)[C@H](CN(C)Cc1ccc3c(c1)OCO3)O2	nt	nt	5	nt	2	nt
O=C(Nc1ccc(Cl)c(C(F)(F)F)c1)[C@@H]1CC=C[C@@H]2CCN(Cc3ccccc3)C(=O)[C@@H]21	2	1	6	15	-4	64*
O=C(CCCN1C(=O)/C(=C/c2ccccc2Cl)SC1=S)NNC(=O)c1ccccc1	-1	nt	20	26	45	30
Cc1nnc(SCC(=O)Nc2nsc(-c3ccccc3)n2)s1	-8	5	1	nt	nt	57*
COc1cccc(-c2ccc3c(c2)N(Cc2cccc(F)c2)C(=O)C(C)S3)c1 (configuration not stated)	8	16	42*	-16	2	?
Cc1ccc(NC(=O)CC2C(=O)NCCN2C(=O)c2ccc(F)cc2)cc1 (configuration not stated)	-5	nt	10	-4	nt	53
COc1ccc(NC(=O)Nc2ccc3c(c2)C(=O)N([C@H](C)CO)C[C@@H](C)[C@H](CN(C)Cc2ccc(C(F)(F)F)cc2)OCCCC[C@@H](C)O3)cc1	-2[16.7 µM]	-205	-23	51	7	68*[16.7 µM]
O=C(Nc1ccc(CN2CCS(=O)(=O)CC2)cc1)c1ccc(C(F)(F)F)cc1	-10	nt	nt	-2	16	76*
Cc1ccc(-c2ccc([C@H]3[C@H]4CN(S(=O)(=O)c5cccc(C)c5)CCCCN4[C@H]3CO)cc2)cc1	9[16.7 µM]	nt	nt	-22	1	nt
CC(C)/C=C(/C(=O)c1ccc(Cl)cc1Cl)n1cncn1	nt	nt	-8	1	-6	-1
O=C([C@@H]1[C@@H](CO)[C@@H]2Cn3c(cccc3=O)[C@H]1N2CC1CC1)N1CCc2ccccc2C1	nt	-34	13	9	-3	0[16.7 µM]
COc1cc(S(=O)(=O)Nc2ncccc2C)c(OC)cc1Cl	62	121*	nt	nt	nt	nt
CN(C)CCCN(C(=O)COc1ccccc1)c1nc2ccc(F)cc2s1	nt	nt	-15	1	-21	-6
CNC[C@@H]1OCCCC[C@@H](C)Oc2ccc(NC(=O)Nc3ccc4c(c3)OCO4)cc2C(=O)N([C@H](C)CO)C[C@H]1C	-4[16.7 µM]	26	-13	-19	4	11[16.7 µM]
SMILES	miR122 inh	Statin myotox sup	INS-1E GSIS act	PAX8 reporter	EWS-Fli block	HIV Env fusion
Cc1c(CNCCc2ccc(Cl)cc2)c(C(=O)O)c(C)n1Cc1ccccc1	nt	nt	4	-6	-9	14
N#C[C@@H]1[C@@H](c2ccc(-c3ccc(F)cc3)cc2)[C@H](CO)N1C(=O)Cc1ccccc1	nt	75*	-4	24	-16	8[16.7 µM]
CC(=O)c1ccc(-c2cc([C@H]3[C@H]4C=CC[C@@H](C)[C@@H]4C(=O)N3Cc3ccccc3)ccc2F)cc1	-1	160*	-22	11	2	6
COCCCNC(=S)Nc1cc2oc3ccccc3c2cc1OC	12	-30	-6	17	nt	68*
C[C@@H]1CN([C@H](C)CO)S(=O)(=O)c2ccc(C3=CCCC3)cc2O[C@@H]1CN(C)S(=O)(=O)c1ccc(F)cc1	3[16.7 µM]	-32	6	nt	7	50[16.7 µM]
O=C(Cc1ccccc1[N+](=O)[O-])Nc1nccs1	2	nt	20	21	7	18
O=C1C=CC(=C(c2ccc(O)cc2)c2ccc(O)cc2)C=C1	nt	-24	-40	106*	18	27
O=C1CCc2cc(NS(=O)(=O)c3ccccc3)cc3c2N1CCC3	63	-22	0	-2	-24	5
O=[N+]([O-])c1ccc(COc2ccc(-c3[nH]ncc3-c3ccc(Cl)cc3)c(O)c2)cc1	-22	2	41*	27	nt	nt
COc1ccc(NC(=O)Cn2ccc(C(F)(F)F)n2)cc1S(=O)(=O)N1CCOCC1	-2	101*	nt	-2	0	-58
O=C(C[C@H]1C[C@H]2c3cc(NC(=O)C4CCC4)ccc3O[C@H]2[C@@H](CO)O1)NCc1ccc2c(c1)OCO2	3[16.7 µM]	4	6	4	-5	78*[16.7 µM]
CCOC(=O)c1cc(OC(=O)c2ccccc2OC)n(-c2ccccc2)n1	4	2	-1	nt	nt	-14
COc1ccccc1-c1ccc2c(c1)[C@H]1[C@H](CCN1S(=O)(=O)c1ccccc1F)[C@H](CO)N2	-11[16.7 µM]	-18	8	81*	6	nt

Screening results as filed in PubChem.
